A selection: hits, their analogues and other compounds. The true share with any hit is near 32%.
CYP2C9 activ: CYP2C9 (human) activation. recombinant CYP2C9, luciferin-H conversion, luminescence; stronger effect = higher value; factor 1 = untreated enzyme, 0 = blocked. AID 1024. 96,000 tested, 1.4% active. activation factor at 5 µM;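 active = activation factor of 2 or more for CYP2C9 at a 5 µM dose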;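 also: 0 = sulfaphenazole-blocked wells and 1 = vehicle-only wells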
PostGolgi ctrl: growth of the yeast control strain, post-Golgi counter-screen | inhibition, % at 10 µM | AID 738 | 98,000 tested, 5% active | efflux-deficient yeast background strain, growth absorbance A615, 16 h
CYP2C19 inh: inhibitors of human CYP2C19; P33261; inhibition, % at 5 µM; 96,000 tested, 21% active; CYP2C19 Supersomes, luciferin-H EGE luminescence, 30 min; AID 778;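 active = CYP2C19 inhibition above a set limit at 5 µM in the primary screen, cut at about 50% in these data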;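 also: plate controls were negative control wells for no effect and 2.5 mM tranylcypromine positive control for full effect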
Target sequence (P33261 whole entry, looked up): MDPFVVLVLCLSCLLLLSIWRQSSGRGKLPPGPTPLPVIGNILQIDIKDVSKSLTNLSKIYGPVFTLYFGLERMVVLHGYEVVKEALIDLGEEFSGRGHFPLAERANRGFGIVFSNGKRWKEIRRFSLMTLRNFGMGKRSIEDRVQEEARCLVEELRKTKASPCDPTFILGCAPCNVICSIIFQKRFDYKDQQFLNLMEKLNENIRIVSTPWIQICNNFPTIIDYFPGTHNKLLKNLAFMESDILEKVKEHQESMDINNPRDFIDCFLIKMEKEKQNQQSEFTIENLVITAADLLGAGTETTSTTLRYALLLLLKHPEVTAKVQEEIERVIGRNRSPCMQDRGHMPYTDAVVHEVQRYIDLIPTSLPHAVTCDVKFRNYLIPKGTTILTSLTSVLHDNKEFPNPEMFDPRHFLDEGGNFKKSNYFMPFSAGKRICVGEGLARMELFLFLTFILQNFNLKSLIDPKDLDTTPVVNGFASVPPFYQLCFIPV
CYP2C19 act: cytochrome P450 2C19 (human) activation; recombinant CYP2C19, luciferin-H EGE luminescence; stronger effect = higher value; 0 = fully inhibited enzyme, 1 = untreated enzyme; activation factor at 5 µM; 96,000 tested, under 10 active;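 active = activation factor of at least 2 at 5 µM in the primary screen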;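 also: 0 = wells with 2.5 mM tranylcypromine and 1 = vehicle-only wells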
PostGolgi yeast: growth inhibition of a yeast mutant, post-Golgi transport screen. post-Golgi transport phenotypic cell assay. inhibition, % at 10 µM. 98,000 tested, 0.9% active;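 also: yeast cells grown in 1536-well plates; yeast grown about 18 h at 30C before absorbance read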
CYP2C9 inhib: human CYP2C9 inhibition. CYP2C9 Supersomes, luciferin-H conversion, luminescence. inhibition, % at 5 µM. 96,000 tested, 20% active. AID 777;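 active = blocking of liver enzyme CYP2C9 beyond about 50% at 5 µM, limit read from the data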
* marks the source's active call; other numbers are inactive results; · = not tested or not shown. Rule as the data show it, unless noted: active = inhibition above about 30%; inactive = the rest.

SMILES	CYP2C9 activ	PostGolgi ctrl	CYP2C19 inh	CYP2C19 act	PostGolgi yeast	CYP2C9 inhib
CCOC(=O)C1=C(CS(=O)(=O)c2ccc(F)c(C)c2)NC(=O)NC1c1ccc(O)c(O)c1 (stereo not given)	0.9	-3	69*	0.3	-1	8
Cn1c2c(c(=O)n(C)c1=O)C(c1ccccc1OC(F)F)C1=C(CCCC1=O)N2 (stereo not given)	·	26	·	·	13	·
CC1(C)N=C(N)NC(Nc2cccc(Br)c2)=N1	1	-5	18	0.8	5	3
O=c1cc(-c2ccccc2)[nH]n1-c1nc2ccccc2[nH]1	0.4	4	5	0.9	-5	56*
CC(C)Oc1ccccc1C1Nc2ccccc2C(=O)N1c1ccc2c(c1)OCCO2 (stereo not given)	0	18	95*	0.1	-16	96*
CCOC(=O)C1=C(c2ccccc2)NC(=S)NC1C (stereo not given)	0.9	1	52*	0.5	2	8
Cc1ccc(NC(=S)N2CCOCC2)c(C)c1	1	1	8	0.9	-10	3
Cc1ccc(C)c2[nH]c(=O)c(CCNC(=O)C(C)(C)C)cc12	0.9	2	34	0.7	0	7
CCOc1cc(S(=O)(=O)N2CCCCC2)ccc1Cl	2.5*	-2	71*	0.3	3	-148
CC1=C(C(N)=O)C(c2ccc(C)o2)C(C(N)=O)=C(C)N1	0.9	10	6	0.9	-1	7
O=C(COC(=O)CNC(=O)C12CC3CC(CC(C3)C1)C2)Nc1ccccc1	1	14	8	0.9	-4	3
CCN(CC)S(=O)(=O)c1ccc(-c2ccc(S(=O)(=O)N(CC)CC)cc2)cc1	0.6	9	9	0.9	-8	37
Cc1ccc(CNC(=O)CCS(=O)(=O)c2ccc(Br)s2)o1	1.1	9	5	1	1	-12
CCCCNC(=O)c1cc2nc3c(c(C(F)(F)F)n2n1)CCc1ccccc1-3	0.8	-1	3	1	0	21
Cc1ccccc1CS(=O)(=O)CCC(=O)NCCCN1CCN(c2ccccc2F)CC1	1	5	2	1	5	-4
O=C(O)CCCNc1ccc(S(=O)(=O)Nc2ccccc2C(=O)O)cc1C(=O)O	0.9	4	-6	1.1	3	6
CCOc1cc2[nH]c(=O)n(CCCCC(=O)NCc3ccco3)c(=O)c2cc1OCC	·	6	·	·	1	·
NNc1ncnc2c1cnn2-c1ccccc1	0.6	0	28	0.7	17	40
O=C(Cn1nc(Cc2cccnc2)c2ccccc2c1=O)NCc1ccc2c(c1)OCO2	0.1	6	56*	0.4	1	89*
CCCCN(CCCC)c1ccc(C(=O)c2ccccc2C(=O)O)c(O)c1	0.4	4	35	0.7	-1	64*
O=C(CSc1nnnn1-c1cccnc1)NCc1cccs1	0.9	-7	17	0.8	-2	13
CC(C)NS(=O)(=O)c1ccc(OCC(=O)NCc2ccc3c(c2)OCO3)c(Cl)c1	0.1	5	97*	0	4	94*
CCOc1ccc(NS(=O)(=O)c2ccc(SC)cc2)cc1	·	12	·	·	5	·
Cc1ccc(NCC(=O)N/N=C/c2ccc(OC(=O)c3ccco3)cc2)cc1	1	2	0	1	8	-2
CCCCOn1c(C)c(C(=O)OCC)c2c3no[n+]([O-])c3ccc21	0.4	5	45	0.6	1	62*
SMILES	CYP2C9 activ	PostGolgi ctrl	CYP2C19 inh	CYP2C19 act	PostGolgi yeast	CYP2C9 inhib
Cc1cccnc1NC(=O)CCCN1C(=O)c2ccccc2C1=O	2.1*	12	7	0.9	5	-110
N#Cc1cnn(-c2nc(SCc3ccccc3)nc3sc4c(c23)CCCC4)c1N	0.6	34*	12	0.9	14	42
COc1cccc(NC(=O)CC2C(=O)NC3CCCCC3N2C(=O)c2ccc(F)cc2)c1 (stereo not given)	0.5	7	18	0.8	-7	50
O=c1c2c(C(F)(F)F)cc(C(F)(F)F)nc2[nH]n1-c1ccccc1	0.2	16	2	1	7	84*
CC1=NN(C(=O)c2ccc(Cn3nc(C)cc3C)o2)C(O)(C(F)(F)F)C1 (stereo not given)	1	-2	21	0.8	7	-3
O=C(Nc1ccc(S(=O)(=O)N2CCc3ccccc3C2)cc1)C1CCCO1 (stereo not given)	0.9	7	12	0.9	-10	13
CCOc1ccc(CN2CCC(=O)NC2=O)cc1	1.2	5	18	0.8	3	-19
FC(F)(F)c1cccc(NC(=S)NCCc2ccccn2)c1	1	-4	24	0.8	-7	-1
COc1ccc(S(=O)(=O)N2CCN(C(=O)CCC3CCCC3)CC2)cc1	0.6	7	55*	0.5	0	41
CCOC(=O)Cn1c(=NC(=O)CSC(C)=O)sc2cc(F)ccc21	0.8	2	35	0.7	-7	16
CCOc1ccc(S(=O)(=O)N(CC(=O)N/N=C/c2ccc(-c3ccc([N+](=O)[O-])cc3)o2)c2ccccc2)cc1	0.4	0	20	0.8	-1	62*
COc1ccccc1N1CCN(C(=O)c2ccc(C(C)(C)C)cc2)CC1	0.1	36*	75*	0.2	-2	91*
CS(=O)(=O)N(CC(=O)NCCSCc1c(F)cccc1Cl)c1ccc2c(c1)OCO2	0.4	3	79*	0.2	7	57*
O=S(=O)(Nc1nc2ccccc2nc1NCc1ccco1)c1cccs1	0.2	-1	-7	1.1	-13	78*
Cn1c(=O)c2c(nc(Sc3nc4ccccc4n3CC(=O)N3CCCCC3)n2C)n(C)c1=O	0.6	2	10	0.9	0	36
Clc1ccc(-n2ncc3c(NCc4ccco4)ncnc32)cc1	·	9	·	·	-1	·
CC(C)COC(=O)c1ccc(NC(=O)C2C3CCC(C3)C2C(=O)O)cc1 (stereo not given)	1	6	7	0.9	5	-4
CCOC(=O)c1cnn(CCOC(=O)c2cccs2)c1NC(=O)c1cccs1	0.1	17	75*	0.2	-2	86*
Nc1nnc(C(c2ccccc2)c2ccccc2)s1	0.7	4	37	0.6	-5	33
O=C(COC(=O)c1cnccn1)c1ccc2c(c1)CCCC2	1.3	4	0	1	3	-28
Oc1cccc(C(=S)N2CCN(Cc3ccccc3)CC2)c1	0.3	25	100*	0	5	68*
Cc1cc(C)nc(N(C#N)CC(=O)c2ccccc2)n1	2.2*	-1	14	0.9	5	-115
O=C(NCc1cccnc1)c1cccc(S(=O)(=O)N2CCCCC2)c1	0.6	4	65*	0.4	-4	38
Cc1ccc(C(=O)NCc2ccc(Cl)cc2)o1	1.1	2	53*	0.5	11	-9
COC(=O)c1ccc2c(=O)[nH]c(CN3c4ccccc4CC3C)nc2c1 (stereo not given)	0.2	14	22	0.8	13	82*
Fc1ccc(CSc2ncnc3nc[nH]c23)cc1	0.6	20	47	0.5	-5	40

Screening results deposited in PubChem by several laboratories.
